Measured values from PubChem BioAssay.
Where “and” joins values, the source holds several entries; their conditions need not be identical. Equal entries are not always repeated. Unmarked numbers belong to inactive results. No rule for the calls is given here.

Each compound was assayed on Botulinum neurotoxin type F light chain protease (Clostridium botulinum) (assay: Clostridium botulinum type F light chain protease inhibitors, microsphere substrate cleavage, validation (AID 588459)). Conditions: multiplex microsphere protease substrate cleavage assay, flow cytometry; at 10 µM; stronger effect = higher value.

Question: Which inhibition does the source give for CC(=O)O[C@H]1C[C@@]2(C)[C@@H](C[C@@H](O)[C@H]3[C@@]4(C)CC[C@@H](O)[C@@H](C)C4CC[C@@]32C)/C1=C(\CCC=C(C)C)C(=O)O (stereo not given in full) here?
Answer: -2.5%

Question: COc1ccccc1N=CC1=C(O)CC(c2ccccc2)CC1=O (stereo not given) was tested. Which inhibition did it give?
Answer: 0.8%

Question: CCOC(=O)Nc1ccc2c(c1)N(C(=O)CCN1CCOCC1)c1ccccc1S2 was tested. Which inhibition did it give?
Answer: -1.6%

Question: With COc1ccccc1OCC(=O)O as the compound, how does the inhibition read?
Answer: 1%

Question: Cc1cc(O)c2/c(=N\N)c(-c3csc(C)n3)coc2c1 was tested. Which inhibition did it give?
Answer: -0.4%

Question: CC(=O)OC[C@H]1O[C@@H](n2ncc(=O)[nH]c2=O)[C@H](OC(C)=O)[C@@H]1OC(C)=O was tested. Which inhibition did it give?
Answer: -0.5%

Question: With CCOc1ccc(C(=O)/C=C/c2cc(OC)c(OC)c(OC)c2)cc1 as the compound, how does the inhibition read?
Answer: 0.5%

Question: For CC(=O)Nc1ccc(CN2CCN(C3CCCCC3)C(CCO)C2)cc1 (stereo not given), which inhibition is on record?
Answer: -0.2%

Question: CC[N+]1(CC)CC2=Cc3ccccc3CC2C1 (stereo not given) was tested. Which inhibition did it give?
Answer: -1.1%

Question: For O=C(Nc1ccc(Cl)cn1)Nc1ccccc1Cl, which inhibition is on record?
Answer: 2.9%

Question: Which inhibition does the source give for O=C(c1ccc(O)cc1)c1ccc(O)cc1O here?
Answer: -0.9%

Question: With Cc1nc2c(c3c1[nH]c1ccccc13)C(=O)CC(C)(C)C2 as the compound, how does the inhibition read?
Answer: 2.1%

Question: How did the inhibition turn out when CSc1ccc2c(c1)N(CCC1CCCCN1C)c1ccccc1S2 (stereo not given) was run?
Answer: -0.1%

Question: Cc1ccc2c(c1)c1c(n2C)C(=O)CCC1 was tested. Which inhibition did it give?
Answer: -1.5%

Question: How did the inhibition turn out when CC(=O)CCc1oc2ccccc2c1-c1ccccc1 was run?
Answer: -0.7%

Question: For CCCC(CCC)C(=O)OC1C[C@H]2CC[C@@H](C1)[N+]2(C)C (stereo not given in full), which inhibition is on record?
Answer: -1.1%

Question: Which inhibition does the source give for COC(=O)c1cc(-c2c(C)oc3cc(OC)ccc3c2=O)c(C)o1 here?
Answer: -0.4%

Question: How did the inhibition turn out when CNc1c2c(nn1C)CCCC2 was run?
Answer: 0.6%

Question: How did the inhibition turn out when CCNC(=S)Nc1ccc(OC(F)(F)F)cc1 was run?
Answer: 2.2%

Question: With COc1ccc2[nH]c(=O)c(CNC3CCCCC3)cc2c1 as the compound, how does the inhibition read?
Answer: -1.7%

Question: For COc1cccc(OCc2cc(C3Nc4ccccc4C(=O)N3Cc3ccco3)ccc2OC)c1 (stereo not given), which inhibition is on record?
Answer: -1%

Question: For C[C@]12CC[C@@H]3c4ccc(O)cc4C(=O)C[C@H]3[C@@H]1CC[C@@H]2O, which inhibition is on record?
Answer: 1.2%

Question: With CC(C)=CCCC1=CCC2C(=O)NNC(=O)C2C1 (stereo not given) as the compound, how does the inhibition read?
Answer: -1.6%

Question: N#Cc1c2c(c(-c3ccccc3)[nH]c1=O)CCCC2 was tested. Which inhibition did it give?
Answer: -7.4%

Question: Which inhibition does the source give for COc1ccc(-c2c[n+](CC(=O)OC3CC(C)CCC3C(C)C)c3n2CCC3)cc1 (stereo not given) here?
Answer: 0.9%

Question: Which inhibition does the source give for CCC(=O)Oc1ccc(/C(CC)=C(\CC)c2ccc(OC(=O)CC)cc2)cc1 here?
Answer: -2%

Question: Nc1cnn(C2OC(CO)C(O)C2O)c(=O)n1 (stereo not given) was tested. Which inhibition did it give?
Answer: 0.5%

Question: For O=C(NCCCCCc1nc2ccccc2[nH]1)c1ccccc1Cl, which inhibition is on record?
Answer: 1.4%

Question: With Cc1ccc2c(c1)C(O)(C1COC(C)(C)CC1=O)C(=O)N2C (stereo not given) as the compound, how does the inhibition read?
Answer: -1.1%

Question: With Cc1ccc2c(c1)C(O)(c1c(C)[nH]c3ccccc13)C(=O)N2 (stereo not given) as the compound, how does the inhibition read?
Answer: -4.4%

Question: For O=c1[nH]cnc2[nH]ncc12, which inhibition is on record?
Answer: 4.1%

Question: For N/C(=N/OS(=O)(=O)c1ccc([N+](=O)[O-])cc1)c1ccncc1, which inhibition is on record?
Answer: 2.2%

Question: For CCNC1=C(Cl)C(=O)c2ccccc2C1=O, which inhibition is on record?
Answer: 1.2%

Question: For O=C(O)c1cc(-c2ccccc2)nc2ccccc12, which inhibition is on record?
Answer: -1.1%

Question: Cc1nc(N)nc2c1CCCC2 was tested. Which inhibition did it give?
Answer: 2.4%

Question: Which inhibition does the source give for Nc1ccc(C(=O)O)c(O)c1 here?
Answer: -4.5% and 1.6%

Question: With O=C(NCCN1CCOCC1)c1ccc(Cl)cc1 as the compound, how does the inhibition read?
Answer: 2.4%

Question: C[C@H](NC(=O)OC(C)(C)C)C(=O)NCC1CCC(C(=O)O)CC1 (stereo not given in full) was tested. Which inhibition did it give?
Answer: 2.7%

Question: How did the inhibition turn out when CC1CNCCN1S(=O)(=O)c1cccc2cnccc12 (stereo not given) was run?
Answer: 2.5%

Question: For COc1ccc(-c2cc3cc(OC)c(OC)cc3c(C)n2)cc1, which inhibition is on record?
Answer: -3.3%

What follows are compounds tested against Botulinum neurotoxin type A (Clostridium botulinum) (UniProt P0DPI0) (assay: BoNT/A light chain protease inhibitors, biochemical, multiplex microsphere flow cytometry, validation set (AID 588460)). Conditions: at 10 µM, stronger effect = higher value.
Botulinum neurotoxin type A (Clostridium botulinum), sequence (P0DPI0 whole entry, looked up): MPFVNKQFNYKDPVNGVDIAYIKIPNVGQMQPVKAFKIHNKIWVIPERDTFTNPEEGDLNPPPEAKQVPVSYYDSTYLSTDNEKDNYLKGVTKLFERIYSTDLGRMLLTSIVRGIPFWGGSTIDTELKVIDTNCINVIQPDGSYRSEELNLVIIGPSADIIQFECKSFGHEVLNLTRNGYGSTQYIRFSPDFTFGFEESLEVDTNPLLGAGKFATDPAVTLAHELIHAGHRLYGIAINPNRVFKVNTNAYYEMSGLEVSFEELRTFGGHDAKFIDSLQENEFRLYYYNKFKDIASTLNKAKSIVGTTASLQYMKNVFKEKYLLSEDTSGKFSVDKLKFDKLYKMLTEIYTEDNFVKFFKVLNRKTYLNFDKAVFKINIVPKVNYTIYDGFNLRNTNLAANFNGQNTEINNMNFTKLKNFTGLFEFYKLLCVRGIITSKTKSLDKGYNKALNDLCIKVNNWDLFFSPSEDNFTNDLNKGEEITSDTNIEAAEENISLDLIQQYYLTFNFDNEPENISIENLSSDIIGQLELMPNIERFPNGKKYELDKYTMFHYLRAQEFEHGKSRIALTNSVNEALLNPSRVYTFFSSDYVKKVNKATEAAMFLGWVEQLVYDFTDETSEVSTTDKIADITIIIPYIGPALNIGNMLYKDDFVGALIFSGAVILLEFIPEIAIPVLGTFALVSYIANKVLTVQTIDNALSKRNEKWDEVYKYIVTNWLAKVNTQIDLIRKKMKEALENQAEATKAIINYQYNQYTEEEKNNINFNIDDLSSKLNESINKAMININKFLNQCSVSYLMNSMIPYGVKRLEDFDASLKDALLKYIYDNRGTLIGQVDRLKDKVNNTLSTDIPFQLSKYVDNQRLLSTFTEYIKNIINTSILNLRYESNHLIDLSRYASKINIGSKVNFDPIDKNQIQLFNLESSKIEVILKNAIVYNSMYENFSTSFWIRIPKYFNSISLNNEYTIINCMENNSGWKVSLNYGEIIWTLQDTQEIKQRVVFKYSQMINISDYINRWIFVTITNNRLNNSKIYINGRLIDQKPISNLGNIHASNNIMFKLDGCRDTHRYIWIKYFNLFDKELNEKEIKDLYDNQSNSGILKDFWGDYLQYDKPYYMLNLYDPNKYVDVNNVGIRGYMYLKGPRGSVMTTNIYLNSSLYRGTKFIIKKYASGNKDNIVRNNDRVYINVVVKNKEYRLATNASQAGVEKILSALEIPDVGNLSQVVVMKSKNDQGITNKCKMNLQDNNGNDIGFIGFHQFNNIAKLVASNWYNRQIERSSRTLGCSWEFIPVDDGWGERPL

Question: How did the inhibition turn out when CC(=O)O[C@H]1C[C@@]2(C)[C@@H](C[C@@H](O)[C@H]3[C@@]4(C)CC[C@@H](O)[C@@H](C)C4CC[C@@]32C)/C1=C(\CCC=C(C)C)C(=O)O (stereo not given in full) was run?
Answer: -0.2%

Question: Which inhibition does the source give for COc1ccccc1N=CC1=C(O)CC(c2ccccc2)CC1=O (stereo not given) here?
Answer: 2.2%

Question: Which inhibition does the source give for CCOC(=O)Nc1ccc2c(c1)N(C(=O)CCN1CCOCC1)c1ccccc1S2 here?
Answer: -1.4%

Question: How did the inhibition turn out when COc1ccccc1OCC(=O)O was run?
Answer: -0.9%

Question: For Cc1cc(O)c2/c(=N\N)c(-c3csc(C)n3)coc2c1, which inhibition is on record?
Answer: -1%

Question: For CC(=O)OC[C@H]1O[C@@H](n2ncc(=O)[nH]c2=O)[C@H](OC(C)=O)[C@@H]1OC(C)=O, which inhibition is on record?
Answer: -0.3%

Question: For CCOc1ccc(C(=O)/C=C/c2cc(OC)c(OC)c(OC)c2)cc1, which inhibition is on record?
Answer: -0.5%

Question: How did the inhibition turn out when CC(=O)Nc1ccc(CN2CCN(C3CCCCC3)C(CCO)C2)cc1 (stereo not given) was run?
Answer: -1.1%

Question: For CC[N+]1(CC)CC2=Cc3ccccc3CC2C1 (stereo not given), which inhibition is on record?
Answer: 0%

Question: Which inhibition does the source give for O=C(Nc1ccc(Cl)cn1)Nc1ccccc1Cl here?
Answer: 0.2%

Question: O=C(c1ccc(O)cc1)c1ccc(O)cc1O was tested. Which inhibition did it give?
Answer: 1.3%

Question: How did the inhibition turn out when Cc1nc2c(c3c1[nH]c1ccccc13)C(=O)CC(C)(C)C2 was run?
Answer: 0.3%

Question: How did the inhibition turn out when CSc1ccc2c(c1)N(CCC1CCCCN1C)c1ccccc1S2 (stereo not given) was run?
Answer: -0.8%

Question: How did the inhibition turn out when Cc1ccc2c(c1)c1c(n2C)C(=O)CCC1 was run?
Answer: -1%

Question: For CC(=O)CCc1oc2ccccc2c1-c1ccccc1, which inhibition is on record?
Answer: -1.4%

Question: Which inhibition does the source give for CCCC(CCC)C(=O)OC1C[C@H]2CC[C@@H](C1)[N+]2(C)C (stereo not given in full) here?
Answer: 1%

Question: How did the inhibition turn out when COC(=O)c1cc(-c2c(C)oc3cc(OC)ccc3c2=O)c(C)o1 was run?
Answer: -2%

Question: Which inhibition does the source give for CNc1c2c(nn1C)CCCC2 here?
Answer: -1.3%

Question: How did the inhibition turn out when CCNC(=S)Nc1ccc(OC(F)(F)F)cc1 was run?
Answer: 2.8%

Question: For COc1ccc2[nH]c(=O)c(CNC3CCCCC3)cc2c1, which inhibition is on record?
Answer: 0.9%

Question: COc1cccc(OCc2cc(C3Nc4ccccc4C(=O)N3Cc3ccco3)ccc2OC)c1 (stereo not given) was tested. Which inhibition did it give?
Answer: 0.9%

Question: C[C@]12CC[C@@H]3c4ccc(O)cc4C(=O)C[C@H]3[C@@H]1CC[C@@H]2O was tested. Which inhibition did it give?
Answer: -1.3%

Question: CC(C)=CCCC1=CCC2C(=O)NNC(=O)C2C1 (stereo not given) was tested. Which inhibition did it give?
Answer: -1%

Question: With N#Cc1c2c(c(-c3ccccc3)[nH]c1=O)CCCC2 as the compound, how does the inhibition read?
Answer: -0.9%

Question: For COc1ccc(-c2c[n+](CC(=O)OC3CC(C)CCC3C(C)C)c3n2CCC3)cc1 (stereo not given), which inhibition is on record?
Answer: 0.1%

Question: Which inhibition does the source give for CCC(=O)Oc1ccc(/C(CC)=C(\CC)c2ccc(OC(=O)CC)cc2)cc1 here?
Answer: 0.1%

Question: Nc1cnn(C2OC(CO)C(O)C2O)c(=O)n1 (stereo not given) was tested. Which inhibition did it give?
Answer: 0%

Question: With O=C(NCCCCCc1nc2ccccc2[nH]1)c1ccccc1Cl as the compound, how does the inhibition read?
Answer: 0.3%

Question: Cc1ccc2c(c1)C(O)(C1COC(C)(C)CC1=O)C(=O)N2C (stereo not given) was tested. Which inhibition did it give?
Answer: 1.7%

Question: For Cc1ccc2c(c1)C(O)(c1c(C)[nH]c3ccccc13)C(=O)N2 (stereo not given), which inhibition is on record?
Answer: -1.6%

Question: For O=c1[nH]cnc2[nH]ncc12, which inhibition is on record?
Answer: 0.8%

Question: How did the inhibition turn out when N/C(=N/OS(=O)(=O)c1ccc([N+](=O)[O-])cc1)c1ccncc1 was run?
Answer: 0.3%

Question: For CCNC1=C(Cl)C(=O)c2ccccc2C1=O, which inhibition is on record?
Answer: -0.3%

Question: O=C(O)c1cc(-c2ccccc2)nc2ccccc12 was tested. Which inhibition did it give?
Answer: -0.1%

Question: Which inhibition does the source give for Cc1nc(N)nc2c1CCCC2 here?
Answer: 1.2%

Question: With Nc1ccc(C(=O)O)c(O)c1 as the compound, how does the inhibition read?
Answer: -0.4% and -0.2%

Question: How did the inhibition turn out when O=C(NCCN1CCOCC1)c1ccc(Cl)cc1 was run?
Answer: 1.2%

Question: C[C@H](NC(=O)OC(C)(C)C)C(=O)NCC1CCC(C(=O)O)CC1 (stereo not given in full) was tested. Which inhibition did it give?
Answer: -2.2%

Question: For CC1CNCCN1S(=O)(=O)c1cccc2cnccc12 (stereo not given), which inhibition is on record?
Answer: -0.1%

Question: With COc1ccc(-c2cc3cc(OC)c(OC)cc3c(C)n2)cc1 as the compound, how does the inhibition read?
Answer: 1.2%
